Only some compounds are listed: those with a hit (about 2.6% of all), similar ones and a draw of the others.
TWEAK Fn14 block – inhibitors of TWEAK-Fn14 signaling, primary screen, luciferase reporter cells, uHTS; AID 1159606, 2016; 360,000 compounds, 2% hits; inhibition, % at 10 µM; TWEAK-stimulated Fn14 reporter cells, luciferase luminescence, 8 h; in the data active = inhibition above about 50%
TROY NFkB inh – inhibitors of TROY-driven NF-kB signaling, primary screen, Q293 LMP1-TROYcd cells, NF-kB luciferase, uHTS | inhibition, % at 10 µM | 360,000 compounds, 0.98% hits | Q293 LMP1-TROYcd NF-kB luciferase reporter, 4 h;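 active = compounds whose plate-normalised and pattern-corrected inhibition of the luciferase reporter signal at the single screening dose is 50% or more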
CF NFkB inh – inhibitors of PAF-induced NF-kB signaling, primary screen, cell-based, GFP fluorescence, uHTS. KKLEB NF-kB-GFP reporter, GFP fluorescence overnight. inhibition, % at 5 µM. 360,000 compounds, 0.86% hits. AID 588850, 2011;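 active = at least 50% inhibition at 5 µM, scaled per plate between neutral and stimulator controls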;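 also: PAF is a Pseudomonas aeruginosa culture filtrate used as stimulus; plate controls were PAF-stimulated DMSO wells for no effect and unstimulated DMSO wells for full effect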
EWS-Fli inh – EWS/Fli-driven NR0B1 reporter inhibitors, primary screen, A673 cells, NR0B1 luciferase, luminescence, MLPCN library; 350,000 compounds, 0.67% hits; viability-normalised; inhibition, % at 12.6 µM; AID 651661, 2012;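 active = mean inhibition of at least 50% after viability correction, with every replicate also passing that limit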;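 also: firefly luciferase signal divided by Alamar Blue viability fluorescence both relative to DMSO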
LGR2 antag – inhibitors of bursicon-induced LGR2 CRE-luciferase signal, primary screen, cell-based, HEK293, CRE-luciferase reporter, bursicon stimulation | bursicon-stimulated, 4 h | inhibition, % at 9.99 µM | 380,000 compounds, 0.35% hits | Drosophila bursicon receptor LGR2 (rickets) | AID 720647, 2013;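 active = drop in luminescence signal, shown as inhibition above about 50% in the replicate tests, limit read from the data, passing the limit was not always enough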;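 also: agonist challenge used bursicon conditioned medium at about half maximal strength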
KKLEB cytotox – cytotoxicity in KKLEB CF airway cells, primary screen, cytotoxicity control for CF NF-kB inhibitor project, cell-based, uHTS, fluorescence assay plates. KKLEB CF airway cells viability, ATPlite luminescence, overnight; active compounds read low; cells stimulated with P. aeruginosa culture filtrate. activity change (cytotoxicity), % at 5 µM. 360,000 compounds, 0.36% hits;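 active = corrected activity change at or below -50% at 5 µM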
Active calls of the source: *; u = inconclusive; x = not tested or not shown; + = active, no number.

SMILES	TWEAK Fn14 block	TROY NFkB inh	CF NFkB inh	EWS-Fli inh	LGR2 antag	KKLEB cytotox
Cc1ccc(S(=O)(=O)c2ccc([N+](=O)[O-])o2)cc1	102*	59*	78*	43	u	-89*
CCOc1ccc(C2=Nn3c(nnc3-c3ccccn3)SC2)cc1	-5	3	-9	x	x	-2
COc1cccc(COC(=O)c2ccc(S(=O)(=O)N3CCC(C)CC3)cc2)c1OC	-10	1	4	2	1	7
Cc1cc(C)c(NC(=O)CSc2nc3ccc(NC(=O)CSc4nnnn4-c4ccccc4)cc3s2)c(C)c1	-30	-2	71*	5	1	-67*
O=C(CC1C[C@H](C(=O)N2CCCCC2)[C@@]2(CCc3ccccc3)c3[nH]c4ccccc4c3CCN2C1=O)NCc1cccc(C(F)(F)F)c1 (stereo not given in full)	49	18	17	0	19	-5
O=C(CCl)Nc1cccc(S(=O)(=O)NC2=NCCCCC2)c1	0	4	-7	62*	-6	-18
CCOC(=O)c1ccc(N=c2sc(C(=O)OC)cc(=O)n2-c2ccc(C(=O)OCC)cc2)cc1	54*	20	17	13	58*	-19
Fc1cccc(-c2ccc(C3[C@H]4CNC[C@@H]3N4Cc3cncnc3)cc2)c1 (stereo not given in full)	x	x	x	-17	-2	x
COc1cc(OC)cc(C(=O)NC(C(=O)Nc2ccc3c(c2)OCCO3)C(C)C)c1 (stereo not given)	56*	52*	42	-9	-6	-20
CC(Sc1nnc(CN2CCCC2)n1Cc1ccccc1)C(=O)Nc1ccccc1 (stereo not given)	4	66*	1	4	-6	22
O=S(=O)(Nc1cccc(-c2ccc3nncn3n2)c1)c1cccc(F)c1	-5	-12	6	-2	-3	-2
Cc1ccc(S(=O)(=O)Nc2ccc3c(c2)C(=O)N([C@@H](C)CO)C[C@H](C)[C@@H](CN(C)S(=O)(=O)c2cccs2)O3)cc1	x	x	x	-5	2	x
COc1ccc(S(=O)(=O)Nc2cccc3c2O[C@@H](CN(C)S(=O)(=O)c2ccc(OC)cc2)[C@H](C)CN([C@H](C)CO)C3=O)cc1	x	x	x	x	17	x
Cc1ccc(-c2nc3ccccc3nc2-c2ccccc2)cc1	96*	-1	-6	2	-1	4
COC(=O)CSc1nnc(-c2sc3ccccc3c2Cl)o1	64*	35	0	x	x	8
CC(C)(C)C(=O)/C(=C/c1ccc(Cl)cc1)n1cncn1	77*	20	48	49	42	-23
NCc1csc(Nc2ccc(C(=O)c3ccccc3)cc2)n1	-1	-20	34	52*	-2	-7
Cc1ccc2nsnc2c1NC(=O)c1sc2ccccc2c1Cl	90*	86*	31	x	2	-3
O=C(NNc1ccccc1[N+](=O)[O-])Nc1ccc(Cl)c(Cl)c1	39	55*	22	-1	x	19
CN1CCC(N(C)C(=O)/C=C/c2cn(-c3ccccc3)nc2-c2cccs2)CC1	-12	-14	11	30	78*	-11
C[C@@H]1CCCCO[C@H](CN(C)CC2CC2)[C@@H](C)CN([C@H](C)CO)C(=O)c2cc(NS(=O)(=O)c3ccc(Cl)cc3)ccc2O1	x	x	x	2	6	x
C[C@@H]1CN([C@H](C)CO)C(=O)Cc2cc(NS(=O)(=O)c3ccccc3)ccc2O[C@@H]1CN(C)C(=O)NC1CCCCC1	x	x	x	7	-6	x
COc1ccc(Nc2ncnc3sccc23)cc1OC	-17	-26	0	-13	-9	8
Cc1cccc(N(C)S(=O)(=O)c2ccc(-c3cnc(C4CC4)o3)cc2)c1	17	43	43	58*	-26	-10
COc1cc2ccnc(C=NO)c2cc1OC	24	21	17	11	4	-17
SMILES	TWEAK Fn14 block	TROY NFkB inh	CF NFkB inh	EWS-Fli inh	LGR2 antag	KKLEB cytotox
O=C(N/N=C\c1ccccn1)C1COc2cc3ccccc3cc2O1 (stereo not given)	73*	-11	16	x	x	-6
O=C(CCNS(=O)(=O)c1ccc2c(c1)CCC(=O)N2)Nc1ccc2c(c1)OCCO2	68*	56*	8	x	x	-1
Cc1csc(NC(=O)c2cc3c(s2)CCCCC3)n1	95*	77*	9	x	x	-63*
CN(C(=O)COc1ccc2ccc(=O)oc2c1)C1CCS(=O)(=O)C1 (stereo not given)	25	-29	4	-3	-7	-5
CCCN1C[C@@H](C)[C@H](OC)CN(C)C(=O)c2ccc(NC(=O)c3cccc(OC)c3)cc2OC[C@H]1C	x	x	x	4	-2	x
Cc1cccc(NC(=O)C[C@H]2CC[C@H]3[C@@H](COc4ccc(NC(=O)C5CCC5)cc4C(=O)N3C)O2)c1	x	x	x	13	5	x
C[C@H](CO)N1C[C@H](C)[C@H](CN(C)S(=O)(=O)c2ccc(Cl)cc2)Oc2c(NC(=O)c3ccc(-c4nccs4)cc3)cccc2C1=O	x	x	x	11	-7	x
COCCNc1nc(NCc2ccccc2F)c2sccc2n1	-19	19	7	11	0	4
COc1ccc(C=C2CS(=O)(=O)CC(=Cc3ccc(OC)cc3)C2=O)cc1	88*	56*	92*	60*	+	-18
CC(=O)c1ccc(N2CCN(C(=O)COc3ccc(F)cc3)CC2)c(F)c1	-8	21	-12	x	x	1
CC(C)NC(=O)N[C@H]1CC[C@H](CCn2cc(-c3ccccc3)nn2)O[C@H]1CO	x	x	x	-27	-8	x
CN(C(=O)c1ccc(NC(=O)Cc2cccc([N+](=O)[O-])c2)cc1)C1CCCC1	-22	-4	-66	15	3	-8
CC(=O)Nc1ccc(S(=O)(=O)N(Cc2cccnc2)Cc2cc3ccccc3[nH]c2=O)cc1	6	-45	81*	x	-6	-24
C[C@H]1CN([C@@H](C)CO)C(=O)Cc2cc(NS(=O)(=O)c3cccs3)ccc2O[C@@H]1CN(C)S(C)(=O)=O	x	x	x	-21	-1	x
COc1ccc(NC(=O)/C(Cl)=C(/Cl)S(=O)(=O)Cc2ccccc2)cn1	101*	77*	84*	x	x	-53*
CO[C@H]1CN(C)C(=O)c2ccc(NC(=O)NC(C)C)cc2OC[C@H](C)N(Cc2ccc(-c3ccccn3)cc2)C[C@H]1C	x	x	x	4	12	x
O=C(O)c1cc(N/N=C/c2ccc3c(c2)OCCO3)ccc1Cl	-13	11	33	46	71*	10
O=C(C[C@H]1CC[C@@H]2NC[C@H](O)COC[C@H]2O1)NCc1ccc2c(c1)OCO2	x	x	x	-8	-14	x

Screening data as filed in PubChem BioAssay.
